TbPYK inhibitor = blocks Trypanosoma brucei pyruvate kinase; actives 0.12% (n = 410,000); TbPYK enzyme, Kinase-Glo Plus ATP luminescence, 45 min; Potency, µM (doses to about 76.8 µM), inactives show at the top dose activity, negative = inhibition, usual class: inhibitors; AID 624173; further: nearly all actives have a fitted effect of over 50% in size
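Luminescence from Kinase-Glo Plus, added after a 45-minute room-temperature reaction, served as the end-point read-out. The enzyme and substrate were preincubated with compound before ADP (130 uM final) initiated turnover. Concentration-effect curves came from normalized qHTS data.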
Giardia FBPA inh-1 = inhibitors of Giardia lamblia fructose-1,6-bisphosphate aldolase. Potency, µM (series often up to 59.6 µM), for inactives: at the highest dose activity, negative = inhibition, usual class: inhibitors. purified Giardia FBPA. A8B2U2. actives 0.71% (n = 290,000); further: nearly all actives have a fitted effect of over 55% in size
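Giardia FBPA (40 nM reagent) was preincubated 10 min at RT with compound (up to 57.5 uM final), then substrate plus GAPDH/TPI/NAD/arsenate coupling system with diaphorase/resazurin was added; resorufin fluorescence (525/598 nm) was read after 20 min.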
RE007 growth inh = less growth of the S. pombe RE007 Vpr strain | S. pombe RE007 Vpr strain, BacTiter-Glo ATP luminescence, 24 h | Potency, µM (highest dose often 92.2 µM), for the others: at the top dose activity change, negative = less growth, most hits filed as inhibitors | actives 0.21% (n = 360,000); active means well fitted falling curve with a large enough effect; inconclusive means small, poorly fitted or top-dose-only effect; inactive means no such curve, though single readings can be large or run the other way; further: nearly all actives have a fitted effect of over 50% in size
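Fission yeast RE007 carrying one integrated HIV-1 vpr copy, seeded at OD 0.01 in PMG+AL medium with 23 nL pinned compound. Grown 24 h at 30 degrees; viability read by BacTiter-Glo luminescence after 5 min.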
LmPK inhibitor = blocks Leishmania mexicana pyruvate kinase activity; actives 0.37% (n = 290,000); Potency, µM (titrated, usually from 57.5 µM), inactives show top-dose activity change, negative = inhibition, hits mostly inhibitors; purified LmPK, Kinase-Glo ATP luminescence, 1 h; Q27686; AID 1721
Target sequence (Q27686 whole entry, looked up): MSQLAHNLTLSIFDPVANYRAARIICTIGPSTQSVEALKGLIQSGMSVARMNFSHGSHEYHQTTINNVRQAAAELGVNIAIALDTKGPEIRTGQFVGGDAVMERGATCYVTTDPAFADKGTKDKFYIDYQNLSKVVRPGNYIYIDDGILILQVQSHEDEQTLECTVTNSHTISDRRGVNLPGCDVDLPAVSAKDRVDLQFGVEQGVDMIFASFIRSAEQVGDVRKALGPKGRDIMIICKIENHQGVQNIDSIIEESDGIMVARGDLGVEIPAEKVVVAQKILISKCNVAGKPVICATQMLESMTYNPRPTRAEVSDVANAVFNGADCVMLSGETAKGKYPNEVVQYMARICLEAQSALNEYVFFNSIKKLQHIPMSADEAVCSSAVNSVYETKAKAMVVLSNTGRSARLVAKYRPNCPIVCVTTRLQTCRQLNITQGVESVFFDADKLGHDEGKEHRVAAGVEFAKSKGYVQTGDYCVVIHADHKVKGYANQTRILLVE
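Kinase-Glo luminescence read after 1 h RT reaction of 0.1 nM LmPK with 0.5 mM PEP and 0.1 mM ADP. Activity scaled between uninhibited and enzyme-free controls.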
Giardia growth = Giardia lamblia growth inhibition. AID 2785. actives 5% (n = 1,500). shares compounds with Giardia FBPA inh-1. Giardia lamblia trophozoite growth inhibition. Potency, µM (doses to about 57.5 µM), for inactives: at the top dose activity change, negative = inhibition, hits mostly inhibitors;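 further: trophozoites exposed to compound for 48 h at 37 °C; nearly all actives have a fitted effect of over 70% in size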
Mammal cell tox = toxic to mammalian cells in Giardia aldolase counter-screen; shares compounds with Giardia FBPA inh-1; mammalian cell viability counter-screen, qHTS; Potency, µM (doses to about 57.5 µM), for the others: top-dose viability change, negative = toxicity, hits mostly inhibitors; actives 4% (n = 1,500);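 further: Chinese hamster ovary cells used as mammalian cytotoxicity surrogate; viability measured as cellular ATP by luminescence; compound exposure lasted 48 h before reading; nearly all actives have a fitted effect of over 60% in size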
Giardia FBPA inh-2 = confirmation of Giardia fructose-bisphosphate aldolase inhibitors | shares compounds with Giardia FBPA inh-1 | purified Giardia aldolase enzyme activity, qHTS | Potency, µM (highest dose often 57.5 µM), for inactives: at the highest dose activity change, negative = inhibition, actives largely listed as inhibitors | actives 5% (n = 1,500) | AID 2787; further: nearly all actives have a fitted effect of over 45% in size
Rabbit FBPA inh = rabbit FBP aldolase inhibition by Giardia aldolase hits | shares compounds with Giardia FBPA inh-1 | Rabbit muscle FBPA enzyme inhibition, selectivity counter-screen | Potency, µM (doses to about 57.5 µM), inactives show at the highest dose activity, negative = inhibition, most hits filed as inhibitors | actives 4% (n = 1,500); further: nearly all actives have a fitted effect of over 60% in size
GAPDH counter = counter-screen for Giardia aldolase inhibitors: GAPDH coupling enzyme; shares compounds with Giardia FBPA inh-1; actives 6% (n = 1,500); AID 2795; GAPDH coupling enzyme counterscreen, biochemical, qHTS; Potency, µM (top dose mostly 57.5 µM), without a hit: at the highest dose activity change, negative = inhibition, most hits filed as inhibitors; further: nearly all actives have a fitted effect of over 55% in size
Numbers without * were called inactive; ? = inconclusive; . = not tested or not shown; [ ] = another dose, or the depositor's remark. Sampled rows, rich in hits. Any-hit rate of the full collection: about 0.95%. Unless noted, the call rests on the fitted dose curve; in most records, active means well fitted curve in the direction sought with a large enough effect; inconclusive means small, poorly fitted or top-dose-only effect, or another doubt; inactive means no such curve, though single readings can be large; an effect the other way counts as inactive or inconclusive. On the % scale 0 is the no-effect control and ±100 the full control effect; potency means the concentration at half of the fitted maximal effect.

SMILES	TbPYK inhibitor	Giardia FBPA inh-1	RE007 growth inh	LmPK inhibitor	Giardia growth	Mammal cell tox	Giardia FBPA inh-2	Rabbit FBPA inh	GAPDH counter
CCc1nc(C)ccc1OCC(=O)NCCCN(C)C	27.0%	12.6µM*	-7.0%	-17.5%	12.6%[10.4 µM]	-0.8%	-1.5%	6.4%	-14.9%
CC1(NC(=O)CCc2nc3sc4c(c3c(=O)[nH]2)CCCC4)CCS(=O)(=O)C1 (stereo unspecified)	-7.9%	.	-5.5%	.	.	.	.	.	.
Cc1cccc(NC(=O)N2CCN(Cc3ccc4c(c3)OCO4)CC2)c1C	12.8%	0.8%	1.2%	-0.3%	.	.	.	.	.
COc1ccc(-c2nnc(NC(=O)c3ccccc3C)o2)cc1	1.6%	15.8µM*	-12.8%	4.1%	?	-15.2%	-0.8%	-5.7%	-9.9%
CC1CC(C)C(=O)C(C(O)CC2CC(=O)NC(=O)C2)C1 (stereo unspecified)	3.2%[157 µM]	.	.	.	.	.	.	.	.
Cc1c(N=Nc2c(O)n(-c3ccc(Br)cc3)c(=O)[nH]c2=O)c(=O)n(-c2ccccc2)n1C	-3.3%	15.8µM*	2.5%	-0.5%	?	10.1%	8.7%	0.0%	-6.1%
COC/C=C/C1=CC2=CC(=O)C(C)(OC(=O)c3cnc4ccccc4n3)C(=O)C2=CN1Cc1ccc2c(c1)OCO2 (stereo unspecified)	.	?	.	-2.0%[11.5 µM]	.	.	.	.	.
O=C(N[C@@H]1CCC(=O)N(CC[C@H](Oc2ccccc2)c2ccccc2)CC1)OCc1ccccc1	-1.0%	-2.1%	-23.0%	-1.9%	.	.	.	.	.
CCNC(=S)NS(=O)(=O)c1ccccc1	-0.8%	7.92µM*	14.9%	-5.9%	-16.4%	12.1%	0.5%	9.9%	14.1%

High-throughput results deposited in PubChem BioAssay by National Center for Advancing Translational Sciences (NCATS).
